Some targets named below: RELARELA (p65 homodimer) (Homo sapiens, UniProt Q04206 1-307); p50p50 homodimer (Homo sapiens, UniProt P19838 7-356); RELB subunit;p50 subunit (Homo sapiens;Homo sapiens, UniProt Q01201;P19838 120-401;7-356).
Holding throughout (assay): protein binding microarray; high values mean tight binding
Common to all, as to conditions: dsDNA, one strand shown

Another experiment deals with T1, p52p52 homodimer (Homo sapiens, UniProt Q00653 4-332).
T1 sequence: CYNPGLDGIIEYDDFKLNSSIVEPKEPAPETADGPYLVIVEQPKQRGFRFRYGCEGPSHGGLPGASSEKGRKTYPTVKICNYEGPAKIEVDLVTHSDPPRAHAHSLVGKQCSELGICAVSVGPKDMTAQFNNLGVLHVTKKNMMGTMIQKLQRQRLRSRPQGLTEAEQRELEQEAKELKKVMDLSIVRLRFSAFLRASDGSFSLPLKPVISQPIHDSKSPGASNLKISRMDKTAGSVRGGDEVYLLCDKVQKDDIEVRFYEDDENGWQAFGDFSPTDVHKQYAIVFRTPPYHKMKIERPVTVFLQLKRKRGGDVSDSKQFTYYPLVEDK

For experiment [1], the target named is RELA (p65) subunit of heterodimer;p50 subunit (Homo sapiens;Homo sapiens, UniProt Q04206;P19838 1-307;7-356).
Experiment [2] deals with RELA (p65) subunit of heterodimer;p52 subunit (Homo sapiens;Homo sapiens, UniProt Q04206;Q00653 1-307;4-332).
The next experiment addresses T2, RELB subunit;p52 subunit (Homo sapiens;Homo sapiens, UniProt Q01201;Q00653 120-401;4-332).
T2 sequence 1: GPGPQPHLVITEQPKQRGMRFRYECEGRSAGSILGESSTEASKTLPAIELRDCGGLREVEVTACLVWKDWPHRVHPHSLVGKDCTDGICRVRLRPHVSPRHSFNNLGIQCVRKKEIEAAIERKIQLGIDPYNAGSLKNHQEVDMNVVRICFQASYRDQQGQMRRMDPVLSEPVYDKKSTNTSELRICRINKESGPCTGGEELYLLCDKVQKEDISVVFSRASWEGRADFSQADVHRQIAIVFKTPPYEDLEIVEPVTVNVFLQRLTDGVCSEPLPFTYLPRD
T2 sequence 2: T1 sequence

For experiment [3], the target named is C-Rel subunit;p50 subunit (Homo sapiens;Homo sapiens, UniProt Q04864;P19838 1-285;7-356).
For experiment [4], the target named is T3, C-Rel subunit;p52 subunit (Homo sapiens;Homo sapiens, UniProt Q04864;Q00653 1-285;4-332).
T3 sequence 1: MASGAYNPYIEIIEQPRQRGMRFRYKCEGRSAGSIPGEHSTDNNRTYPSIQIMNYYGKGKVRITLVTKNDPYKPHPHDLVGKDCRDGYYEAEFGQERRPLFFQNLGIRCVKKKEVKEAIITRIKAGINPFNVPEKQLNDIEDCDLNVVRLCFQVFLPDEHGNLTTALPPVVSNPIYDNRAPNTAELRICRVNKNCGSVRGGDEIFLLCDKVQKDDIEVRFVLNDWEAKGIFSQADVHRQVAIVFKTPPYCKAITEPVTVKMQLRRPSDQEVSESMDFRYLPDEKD
T3 sequence 2: T1 sequence

Chain of RELA (p65) subunit of heterodimer;p50 subunit (Q04206 1-307, chain 1 of 2): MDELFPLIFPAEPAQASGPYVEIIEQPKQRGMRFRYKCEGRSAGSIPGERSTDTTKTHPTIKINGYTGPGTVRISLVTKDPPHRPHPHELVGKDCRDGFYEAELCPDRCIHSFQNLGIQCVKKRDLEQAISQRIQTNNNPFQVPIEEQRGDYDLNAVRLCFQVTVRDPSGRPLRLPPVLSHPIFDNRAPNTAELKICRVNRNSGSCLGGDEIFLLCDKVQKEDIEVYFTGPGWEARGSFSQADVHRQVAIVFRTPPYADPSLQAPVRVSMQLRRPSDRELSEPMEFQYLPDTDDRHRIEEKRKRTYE
Chain of RELA (p65) subunit of heterodimer;p50 subunit (P19838 7-356, chain 2 of 2): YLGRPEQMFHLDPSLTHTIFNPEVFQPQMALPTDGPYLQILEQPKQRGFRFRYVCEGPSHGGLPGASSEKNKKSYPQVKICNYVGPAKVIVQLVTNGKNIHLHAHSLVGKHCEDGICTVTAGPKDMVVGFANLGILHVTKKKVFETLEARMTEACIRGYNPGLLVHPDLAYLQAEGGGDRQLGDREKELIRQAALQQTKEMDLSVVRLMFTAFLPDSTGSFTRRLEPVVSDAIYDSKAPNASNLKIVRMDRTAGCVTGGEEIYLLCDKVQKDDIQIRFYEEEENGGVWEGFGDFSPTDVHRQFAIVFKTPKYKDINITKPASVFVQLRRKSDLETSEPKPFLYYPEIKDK
Chain of RELARELA (p65 homodimer) (Q04206 1-307): as the sequence (Q04206 1-307, chain 1 of 2) above
Chain of p50p50 homodimer (P19838 7-356): as the sequence (P19838 7-356, chain 2 of 2) above

On to CAAGGAGCCCC, for which the binding signal with RELARELA (p65 homodimer) was -0.885 z-score; in the experiment with p50p50 homodimer, 0.241 z-score; with p52p52 homodimer, -0.0311 z-score; in experiment [1], -0.1 z-score; in [2], -0.176 z-score; in the experiment with RELB subunit;p50 subunit it was 0.0779 z-score. Besides, the binding signal was 0.0984 z-score with RELB subunit;p52 subunit, 0.121 z-score in experiment [3] and -0.176 z-score in experiment [4].

Regarding GAAAGTGCCCC, the binding signal with RELARELA (p65 homodimer) is 0.518 z-score; in the experiment with p50p50 homodimer it was 0.277 z-score; with p52p52 homodimer, 0.105 z-score; in experiment [1], 0.655 z-score; in [2], 0.365 z-score; with RELB subunit;p50 subunit, 0.443 z-score. Also, the binding signal with RELB subunit;p52 subunit is 0.479 z-score; in experiment [3], 0.607 z-score; in experiment [4], 0.511 z-score.

As to CAATAACTCCC, the binding signal with RELARELA (p65 homodimer) is 0.145 z-score; with p50p50 homodimer it was 0.702 z-score; in the experiment with p52p52 homodimer, 0.0211 z-score; in experiment [1], 0.38 z-score; in experiment [2], -0.231 z-score; in the experiment with RELB subunit;p50 subunit, 0.426 z-score. The results for the binding signal (with RELB subunit;p52 subunit; in experiment [3]; in [4]) were -0.00688 z-score, 0.223 z-score and -0.12 z-score, respectively.

Consider GGGAACGCCCT, for which the binding signal is 0.932 z-score with RELARELA (p65 homodimer); -0.126 z-score with p50p50 homodimer; 0.394 z-score with p52p52 homodimer; 0.492 z-score in [1]; 0.418 z-score in experiment [2]; -0.197 z-score in the experiment with RELB subunit;p50 subunit. For the same sequence, the binding signal with RELB subunit;p52 subunit came out at 0.214 z-score; in [3] it was 0.154 z-score; in experiment [4] it was 0.403 z-score.

Regarding AAGAGGCCCCT, the binding signal in the experiment with RELARELA (p65 homodimer) is -0.777 z-score; with p50p50 homodimer, 0.359 z-score; in the experiment with p52p52 homodimer it was -0.0334 z-score; in [1], -0.301 z-score; in experiment [2], -0.248 z-score; with RELB subunit;p50 subunit it was 0.196 z-score. Further, the binding signal in the experiment with RELB subunit;p52 subunit is 0.191 z-score; in experiment [3], -0.344 z-score; in experiment [4] it was -0.287 z-score.

For the sequence GGGATGGCCCC, the binding signal is -0.135 z-score in the experiment with RELARELA (p65 homodimer); 0.31 z-score in the experiment with p50p50 homodimer; 1.6 z-score with p52p52 homodimer; 0.79 z-score in experiment [1]; 1.15 z-score in experiment [2]; 0.678 z-score with RELB subunit;p50 subunit. For the same sequence, the binding signal with RELB subunit;p52 subunit came to 0.614 z-score; in [3], 0.492 z-score; in experiment [4], 0.746 z-score.

For the sequence CAGTTCTCCCT, the binding signal stood at 0.501 z-score with RELARELA (p65 homodimer); 1.08 z-score in the experiment with p50p50 homodimer; 0.65 z-score in the experiment with p52p52 homodimer; 0.838 z-score in experiment [1]; 0.551 z-score in [2]; 1.22 z-score with RELB subunit;p50 subunit. Besides, the binding signal was 1.11 z-score with RELB subunit;p52 subunit, 0.63 z-score in experiment [3] and 0.344 z-score in [4].

Regarding AGGTAGGTCCC, the binding signal with RELARELA (p65 homodimer) was -0.0694 z-score; in the experiment with p50p50 homodimer, -0.0842 z-score; in the experiment with p52p52 homodimer, 0.305 z-score; in experiment [1], -0.0951 z-score; in experiment [2], 0.0859 z-score; with RELB subunit;p50 subunit it was 0.0975 z-score. Moreover, the binding signal was 0.178 z-score with RELB subunit;p52 subunit, 0.0304 z-score in experiment [3] and 0.122 z-score in [4].

With CAAAGTTTCCT, the binding signal with RELARELA (p65 homodimer) is 0.729 z-score; with p50p50 homodimer it was -0.548 z-score; in the experiment with p52p52 homodimer, -0.572 z-score; in experiment [1] it was -0.313 z-score; in experiment [2] it was -0.494 z-score; with RELB subunit;p50 subunit, -0.737 z-score. In addition, the binding signal in the experiment with RELB subunit;p52 subunit is -0.489 z-score; in experiment [3] it was -0.0288 z-score; in experiment [4] it was -0.21 z-score.

Take CAGTGAACCCC: the binding signal in the experiment with RELARELA (p65 homodimer) is -0.0364 z-score; in the experiment with p50p50 homodimer, -0.483 z-score; in the experiment with p52p52 homodimer it was -0.201 z-score; in experiment [1], -0.227 z-score; in experiment [2], -0.346 z-score; in the experiment with RELB subunit;p50 subunit it was -0.298 z-score. Also, the binding signal in the experiment with RELB subunit;p52 subunit is -0.205 z-score; in experiment [3], -0.189 z-score; in experiment [4], -0.119 z-score.

CAAAGCGTCCT: the binding signal with RELARELA (p65 homodimer) was -0.639 z-score; with p50p50 homodimer it was -1.46 z-score; in the experiment with p52p52 homodimer it was -0.572 z-score; in [1], -0.956 z-score; in experiment [2], -0.873 z-score; in the experiment with RELB subunit;p50 subunit, -0.99 z-score. In addition, the binding signal with RELB subunit;p52 subunit is -0.804 z-score; in experiment [3], -1.53 z-score; in experiment [4], -0.973 z-score.

As to AGATAAGCCCT, the binding signal was -0.464 z-score in the experiment with RELARELA (p65 homodimer); -1.05 z-score in the experiment with p50p50 homodimer; -0.697 z-score with p52p52 homodimer; -0.764 z-score in experiment [1]; -0.927 z-score in experiment [2]; -1.1 z-score in the experiment with RELB subunit;p50 subunit. Besides, the results for the binding signal (with RELB subunit;p52 subunit; in experiment [3]; in [4]) were -0.798 z-score, -0.985 z-score and -0.712 z-score, respectively.

For the sequence AGAAGGCCCCT, the binding signal was -0.756 z-score in the experiment with RELARELA (p65 homodimer); 0.412 z-score with p50p50 homodimer; 0.0419 z-score in the experiment with p52p52 homodimer; 0.306 z-score in [1]; 0.149 z-score in [2]; 0.0369 z-score in the experiment with RELB subunit;p50 subunit. The values for the binding signal (in the experiment with RELB subunit;p52 subunit; in experiment [3]; in experiment [4]) were 0.0992 z-score, -0.139 z-score and 0.0154 z-score, respectively.

Turning to CAGTTGACCCT, the binding signal in the experiment with RELARELA (p65 homodimer) was -0.398 z-score; in the experiment with p50p50 homodimer, -0.922 z-score; in the experiment with p52p52 homodimer it was -0.533 z-score; in experiment [1], -0.555 z-score; in experiment [2] it was -0.554 z-score; in the experiment with RELB subunit;p50 subunit, -0.526 z-score. The binding signal with RELB subunit;p52 subunit was -0.777 z-score; in [3] it was -1.18 z-score; in [4], -0.639 z-score.

Regarding CAATGCACCCT, the binding signal is -0.473 z-score in the experiment with RELARELA (p65 homodimer); -0.555 z-score with p50p50 homodimer; -0.333 z-score with p52p52 homodimer; -0.616 z-score in experiment [1]; -0.779 z-score in experiment [2]; -0.601 z-score with RELB subunit;p50 subunit. The binding signal with RELB subunit;p52 subunit is -0.639 z-score; in [3], -1 z-score; in experiment [4], -0.653 z-score.

These data come from article PMC3218832.
